In PubChem BioAssay AID1159580 (chemical genetic matrix, 2015):
The campaign covered roughly 5,500 compounds. About 2,000 (36%) were called active. Another 18% or so got no clear call; they are omitted. Rule as the data show it: active = normalized growth mostly below about 0.91 (no sharp cut-off); inconclusive = no clear call, values can overlap the other calls; inactive = mostly above about 0.92. The list shows a part of the results.

Assay: chemical genetic growth profiling, strain panel (AID 1159580);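 also: tested at 20 µM; growth read once vehicle control cultures reached saturation at 30 °C; 1 = growth at the plate median or of vehicle wells; lower values mean less growth of the strain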
Details: growth OD
[1] = S. cerevisiae deletion strains, locus YHR030C, strain SLT2, stronger effect = lower value

Measured: normalized growth

CN(C)C=Nc1nc2c(s1)CCc1ccccc1-2
active: S. cerevisiae deletion strains, locus YEL061C, strain CIN8, stronger effect = lower value 0.878 | [1] 0.477 | S. cerevisiae deletion strains, locus YLR085C, strain ARP6, stronger effect = lower value 0.622 | S. cerevisiae deletion strains, locus YLR262C, strain YPT6, stronger effect = lower value 0.811 | S. cerevisiae deletion strains, locus YML094W, strain GIM5, stronger effect = lower value 0.798 | S. cerevisiae deletion strains, locus YNL298W, strain CLA4 (second series), stronger effect = lower value 0.825 | S. cerevisiae deletion strains, locus YPL055C, strain LGE1, stronger effect = lower value 0.799 | S. cerevisiae deletion strains, locus YPL241C, strain CIN2, stronger effect = lower value 0.819 | S. cerevisiae deletion strains, locus YPR135W, strain CTF4, stronger effect = lower value 0.635
inactive: S. cerevisiae deletion strains, locus YAL013W, strain DEP1, stronger effect = lower value 0.953 | S. cerevisiae deletion strains, locus YBR229C, strain ROT2, stronger effect = lower value 0.975 | S. cerevisiae deletion strains, locus YDL101C, strain DUN1, stronger effect = lower value 0.964 | S. cerevisiae deletion strains, locus YDR150W, strain NUM1, stronger effect = lower value 0.934 | S. cerevisiae deletion strains, locus YGR078C, strain PAC10, stronger effect = lower value 0.989 | S. cerevisiae deletion strains, locus YHR087W, strain rtc3, stronger effect = lower value 1.01 | S. cerevisiae deletion strains, locus YJL187C, strain SWE1, stronger effect = lower value 0.972 | S. cerevisiae deletion strains, locus YJR043C, strain POL32, stronger effect = lower value 0.994 | S. cerevisiae deletion strains, locus YJR075W, strain HOC1, stronger effect = lower value 0.957 | S. cerevisiae deletion strains, locus YLR039C, strain RIC1, stronger effect = lower value 0.794 | S. cerevisiae deletion strains, locus YLR058C, strain SHM2 (second series), stronger effect = lower value 0.989 | S. cerevisiae deletion strains, locus YMR219W, strain ESC1, stronger effect = lower value 0.991 | S. cerevisiae deletion strains, locus YMR263W, strain SAP30, stronger effect = lower value 0.977 | S. cerevisiae deletion strains, locus YNL153C, strain GIM3, stronger effect = lower value 0.968 | S. cerevisiae deletion strains, locus YNL322C, strain KRE1, stronger effect = lower value 0.994 | S. cerevisiae deletion strains, locus YNR030W, strain Alg12, stronger effect = lower value 0.899 | S. cerevisiae strains, strain wild type, stronger effect = lower value 0.997

NCC1CCCCC1CC(=O)O (stereo not given)
inactive: S. cerevisiae deletion strains, locus YAL021C, strain ccr4, stronger effect = lower value 1.01 | S. cerevisiae deletion strains, locus YAL026C, strain drs2, stronger effect = lower value 1.02 | S. cerevisiae deletion strains, locus YAL030W, strain snc1, stronger effect = lower value 1.03 | S. cerevisiae deletion strains, locus YBL061C, strain skt5, stronger effect = lower value 1.04 | S. cerevisiae deletion strains, locus YBR009C, strain hhf1, stronger effect = lower value 0.988 | S. cerevisiae deletion strains, locus YBR023C, strain chs3, stronger effect = lower value 1.02 | S. cerevisiae deletion strains, locus YBR171W, strain sec66, stronger effect = lower value 1.03 | S. cerevisiae deletion strains, locus YBR231C, strain swc5, stronger effect = lower value 1.01 | S. cerevisiae deletion strains, locus YBR279W, strain paf1, stronger effect = lower value 1.03 | S. cerevisiae deletion strains, locus YCL011C, strain gbp2, stronger effect = lower value 1.02 | S. cerevisiae deletion strains, locus YCL016C, strain dcc1, stronger effect = lower value 1 | S. cerevisiae deletion strains, locus YCL061C, strain MRC1, stronger effect = lower value 1.04 | S. cerevisiae deletion strains, locus YCL069W, strain vba3, stronger effect = lower value 1.02 | S. cerevisiae deletion strains, locus YCR088W, strain abp1, stronger effect = lower value 1.04 | S. cerevisiae deletion strains, locus YDL005C, strain med2, stronger effect = lower value 1.02 | S. cerevisiae deletion strains, locus YDL040C, strain nat1, stronger effect = lower value 1.02 | S. cerevisiae deletion strains, locus YDR001C, strain nth1, stronger effect = lower value 1.02 | S. cerevisiae deletion strains, locus YDR069C, strain doa4, stronger effect = lower value 1.05 | S. cerevisiae deletion strains, locus YDR137W, strain rgp1, stronger effect = lower value 1.03 | S. cerevisiae deletion strains, locus YDR159W, strain sac3, stronger effect = lower value 0.98 | S. cerevisiae deletion strains, locus YDR195W, strain ref2 0.989 | S. cerevisiae deletion strains, locus YDR297W, strain sur2, stronger effect = lower value 1.05 | S. cerevisiae deletion strains, locus YDR334W, strain swr1, stronger effect = lower value 1.02 | S. cerevisiae deletion strains, locus YDR335W, strain msn5, stronger effect = lower value 1.03 | S. cerevisiae deletion strains, locus YDR392W, strain spt3, stronger effect = lower value 0.95 | S. cerevisiae deletion strains, locus YEL003W, strain gim4, stronger effect = lower value 1.03 | S. cerevisiae deletion strains, locus YEL037C, strain rad23, stronger effect = lower value 1.02 | S. cerevisiae deletion strains, locus YEL061C, strain CIN8 (second series), stronger effect = lower value 1.02 | S. cerevisiae deletion strains, locus YER015W, strain faa2, stronger effect = lower value 1.03 | S. cerevisiae deletion strains, locus YER016W, strain bim1, stronger effect = lower value 1 | S. cerevisiae deletion strains, locus YER111C, strain swi4, stronger effect = lower value 1.01 | S. cerevisiae deletion strains, locus YER155C, strain BEM2 (second series), stronger effect = lower value 1.07 | S. cerevisiae deletion strains, locus YFR010W, strain ubp6, stronger effect = lower value 1.02 | S. cerevisiae deletion strains, locus YGL167C, strain pmr1, stronger effect = lower value 1.03 | S. cerevisiae deletion strains, locus YGL173C, strain kem1, stronger effect = lower value 1.04 | S. cerevisiae deletion strains, locus YGL227W, strain vid30, stronger effect = lower value 1.03 | S. cerevisiae deletion strains, locus YGL240W, strain doc1, stronger effect = lower value 1.04 | S. cerevisiae deletion strains, locus YGL253W, strain hxk2, stronger effect = lower value 1.03 | S. cerevisiae deletion strains, locus YHR013C, strain ard1, stronger effect = lower value 1.02 | S. cerevisiae deletion strains, locus YHR027C, strain rpn1, stronger effect = lower value 1.01 | [1] 0.999 | S. cerevisiae deletion strains, locus YHR079C, strain IRE1, stronger effect = lower value 0.997 | S. cerevisiae deletion strains, locus YHR142W, strain chs7, stronger effect = lower value 1.03 | S. cerevisiae deletion strains, locus YJL092W, strain hpr5, stronger effect = lower value 1.03 | S. cerevisiae deletion strains, locus YJL095W, strain BCK1 (second series), stronger effect = lower value 1.02 | S. cerevisiae deletion strains, locus YJL095W, strain BCK1, stronger effect = lower value 0.988 | S. cerevisiae deletion strains, locus YJL115W, strain asf1, stronger effect = lower value 1.03 | S. cerevisiae deletion strains, locus YJL129C, strain trk1, stronger effect = lower value 1.04 | S. cerevisiae deletion strains, locus YJL154C, strain vps35, stronger effect = lower value 1.01 | S. cerevisiae deletion strains, locus YJL164C, strain tpk1, stronger effect = lower value 1.01 | S. cerevisiae deletion strains, locus YJL166W, strain qcr8, stronger effect = lower value 1.05 | S. cerevisiae deletion strains, locus YJR066W, strain TOR1, stronger effect = lower value 0.941 | S. cerevisiae deletion strains, locus YKL160W, strain elf1, stronger effect = lower value 1.04 | S. cerevisiae deletion strains, locus YKR026C, strain gcn3, stronger effect = lower value 1.02 | S. cerevisiae deletion strains, locus YKR091W, strain srl3, stronger effect = lower value 1.02 | S. cerevisiae deletion strains, locus YLL001W, strain dnm1, stronger effect = lower value 1.04 | S. cerevisiae deletion strains, locus YLL026W, stronger effect = lower value 1.01 | S. cerevisiae deletion strains, locus YLL041C, strain sdh2, stronger effect = lower value 1.02 | S. cerevisiae deletion strains, locus YLR027C, strain aat2, stronger effect = lower value 1.04 | S. cerevisiae deletion strains, locus YLR113W, strain HOG1, stronger effect = lower value 0.959 | S. cerevisiae deletion strains, locus YLR221C, strain rsa3, stronger effect = lower value 1 | S. cerevisiae deletion strains, locus YLR258W, strain gsy2, stronger effect = lower value 1.02 | S. cerevisiae deletion strains, locus YLR262C, strain YPT6 (second series), stronger effect = lower value 1.04 | S. cerevisiae deletion strains, locus YLR320W, strain mms22, stronger effect = lower value 1 | S. cerevisiae deletion strains, locus YLR342W, strain FKS1, stronger effect = lower value 1.04 | S. cerevisiae deletion strains, locus YLR357W, strain rsc2, stronger effect = lower value 1.04 | S. cerevisiae deletion strains, locus YLR370C, strain arc18, stronger effect = lower value 1.03 | S. cerevisiae deletion strains, locus YLR384C, strain iki3, stronger effect = lower value 1.02 | S. cerevisiae deletion strains, locus YML120C, strain ndi1, stronger effect = lower value 1.03 | S. cerevisiae deletion strains, locus YMR058W, strain fet3, stronger effect = lower value 1.04 | S. cerevisiae deletion strains, locus YMR125W, strain sto1, stronger effect = lower value 0.985 | S. cerevisiae deletion strains, locus YMR129W, stronger effect = lower value 1.02 | S. cerevisiae deletion strains, locus YMR205C, strain PFK2, stronger effect = lower value 1.04 | S. cerevisiae deletion strains, locus YMR231W, strain pep5, stronger effect = lower value 1.02 | S. cerevisiae deletion strains, locus YNL071W, strain lat1, stronger effect = lower value 1.01 | S. cerevisiae deletion strains, locus YNL183C, strain NPR1, stronger effect = lower value 0.912 | S. cerevisiae deletion strains, locus YNL209W, strain ssb2, stronger effect = lower value 1.03 | S. cerevisiae deletion strains, locus YNL248C, strain rpa49, stronger effect = lower value 1.01 | S. cerevisiae deletion strains, locus YNL322C, strain KRE1 (second series), stronger effect = lower value 1.02 | S. cerevisiae deletion strains, locus YNR049C, strain mso1, stronger effect = lower value 1.02 | S. cerevisiae deletion strains, locus YOR001W, strain rrp6, stronger effect = lower value 1.04 | S. cerevisiae deletion strains, locus YOR070C, strain gyp1, stronger effect = lower value 1.02 | S. cerevisiae deletion strains, locus YOR080W, strain dia2, stronger effect = lower value 1.04 | S. cerevisiae deletion strains, locus YOR083W, strain WHI5, stronger effect = lower value 1.01 | S. cerevisiae deletion strains, locus YOR106W, strain vam3, stronger effect = lower value 1.06 | S. cerevisiae deletion strains, locus YOR231W, strain MKK1, stronger effect = lower value 0.992 | S. cerevisiae deletion strains, locus YOR265W, strain rbl2, stronger effect = lower value 1.03 | S. cerevisiae deletion strains, locus YOR270C, strain vph1, stronger effect = lower value 1.04 | S. cerevisiae deletion strains, locus YOR290C, strain snf2, stronger effect = lower value 1 | S. cerevisiae deletion strains, locus YPL051W, strain arl3, stronger effect = lower value 1.03 | S. cerevisiae deletion strains, locus YPL078C, strain atp4, stronger effect = lower value 1.05 | S. cerevisiae deletion strains, locus YPL106C, strain sse1, stronger effect = lower value 1 | S. cerevisiae deletion strains, locus YPL240C, strain hsp82, stronger effect = lower value 1.02 | S. cerevisiae deletion strains, locus YPL256C, strain CLN2, stronger effect = lower value 0.961
